Measurements reported in PubChem BioAssay (Tox21).
Records with an inconclusive call do not appear. Calls of active or inactive are those of the source. Unless noted, calls follow the shape of the full dose curve.

How the values were obtained:
[1] = Nuclear factor erythroid 2-related factor 2/antioxidant responsive element (Nrf2/ARE) small molecule agonists: luciferase reporter gene qHTS assay in human keratinocytes (AID 1919969); also: nearly all actives have a fitted effect of over 35% in size; also: potency is read from the fitted curve at half-maximal effect
[2] = molecular target: KiSS-1 receptor (Homo sapiens) (UniProt Q969F8); test: Human kisspeptin (KISS1R) small molecule agonists, calcium flux assay in KISS1R-HEK293 cells (AID 1920064; active = well fitted activation curve with a large enough effect in the repeat runs)
Method in brief: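 Triplicate 15-concentration series were applied to dye-loaded human KISS1R HEK293 cells, and agonist-evoked calcium fluorescence was captured for 3 min.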

[3] = G protein-coupled receptor (GPCR) small molecule agonists, calcium flux assay: HEK293 wild type cell line counter screen (AID 1920065); also: potency is read from the fitted curve at half-maximal effect
Method in brief: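 Non-specific calcium responders were flagged by adding DMSO-dissolved compounds to dye-loaded cells and reading 480/540 nm fluorescence each second for 3 min; ATP served as positive control.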

[4] = p53 small molecule agonists, cell-based qHTS assay with human liver microsomes (AID 1963577);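 also: p53 response element beta-lactamase reporter cells with liver microsomes plus NADPH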
Method in brief: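 In this qHTS, p53 response-element beta-lactamase cells receive test compound together with a microsome/NADPH activating system (0.5 mg/mL final each) and are incubated 16 h at 37 C before LiveBLAzer fluorescence detection.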

[5] = p53 small molecule agonists, cell-based qHTS assay with rat liver microsomes (AID 1963578)
Method in brief: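 Agonist mode in p53RE-bla reporter cells, with compounds co-incubated 16 h at 37 C alongside 0.5 mg/mL rat liver microsomes and 0.5 mg/mL NADPH (final), followed by a 2 h LiveBLAzer detection step.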

[6] = p53 small molecule agonists, cell-based qHTS assay with human liver microsomes: qHTS cell viability counter screen (AID 1963579); also: nearly all actives have a fitted effect of over 45% in size; also: potency is read from the fitted curve at half-maximal effect
Method in brief: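 Metabolically activated exposure: compounds, human liver microsomes and NADPH (0.5 mg/mL final apiece) were added to p53RE-bla cells seeded 5 h earlier, left 16 h at 37 C, and then assessed for viability by CellTiter-Glo luminescence.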

[7] = p53 small molecule agonists, cell-based qHTS assay with rat liver microsomes: qHTS cell viability counter screen (AID 1963580); also: nearly all actives have a fitted effect of over 45% in size
Method in brief: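 Cytotoxicity counter screen: intracellular ATP read by CellTiter-Glo luminescence in the p53 reporter wells. HCT-116 p53RE-bla cells were treated for 16 h at 37 C alongside rat liver microsomes and NADPH, each 0.5 mg/mL final.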

[8] = p53 small molecule agonists, cell-based qHTS assay: qHTS cell viability counter screen (AID 1963581); also: nearly all actives have a fitted effect of over 45% in size; also: potency is read from the fitted curve at half-maximal effect
Method in brief: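 Multiplexed with the reporter read, a CellTiter-Glo step (30 min, room temperature) gauges ATP-based viability of HCT-116 p53RE-bla cells after 16 h compound incubation at 37 C.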

[9] = p53 small molecule agonists, cell-based qHTS assay (AID 1963582; active = well fitted activation curve with a large enough effect in the signal ratio in the repeat runs, not every such curve was filed as active; the % refers to the signal ratio)
Method in brief: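 Beta-lactamase reporter cells (p53RE-bla) treated with compounds for 16 h at 37 C; FRET substrate, 2 h, room temperature; fluorescence intensity.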

[10] = molecular target: 5-hydroxytryptamine receptor 2A (Homo sapiens) (UniProt P28223); test: 5-hydroxytryptamine receptor 2A (HTR2A) small molecule antagonists, cell-based qHTS assay (AID 1963586); also: nearly all actives have a fitted effect of over 45% in size
Method in brief: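 CHO cells stably expressing human HTR2A were plated for 18 h at 37 C, then loaded with calcium dye for 1 h. Compounds were preincubated 5 min at room temperature before DOI (4 nM solution) was added. Kinetic fluorescence was read for 3 min.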

[11] = molecular target: 5-hydroxytryptamine receptor 2A (Homo sapiens) (UniProt P28223); test: 5-hydroxytryptamine receptor 2A (HTR2A) small molecule agonists, cell-based qHTS assay (AID 1963587); also: nearly all actives have a fitted effect of over 30% in size; also: potency is read from the fitted curve at half-maximal effect
Method in brief: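 Kinetic calcium-flux fluorescence (2 min, 1 sec intervals) after compound addition in agonist mode. HTR2A-CHO cells were cultured 18 h, then dye-loaded 1 h at 37 C.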

[12] = molecular target: Muscarinic acetylcholine receptor M1 (Homo sapiens) (UniProt P11229); test: Cholinergic receptor muscarinic 1 (CHRM1) small molecule agonists, cell-based qHTS assay (AID 1963589); also: nearly all actives have a fitted effect of over 35% in size
Method in brief: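 qHTS, 15-point titration, 3 independent runs: compounds pin-transferred onto dye-loaded CHRM1-CHO cells (human M1), calcium fluorescence followed every second to detect agonism.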

[13] = molecular target: Beta-2 adrenergic receptor (Homo sapiens) (UniProt P07550); test: Adrenergic beta2 receptor (ADRB2) small molecule antagonists, cell-based qHTS assay (AID 1963592); also: series mostly up to about 92 µM; nearly all actives have a fitted effect of over 50% in size
Method in brief: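 Assay format: CHO-ADRB2 cells, 18-20hr seeding at 37C/5% CO2, then compound plus 1nM isoproterenol agonist mix for 0.5hr RT. Homogeneous time-resolved fluorescence cAMP detection after 1hr, expressed as 665/615 nm ratio.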

[14] = molecular target: D(2) dopamine receptor (Homo sapiens) (UniProt P14416); test: Dopamine D2 receptor (DRD2) small molecule agonists, cell-based qHTS assay (AID 1963594); also: nearly all actives have a fitted effect of over 35% in size
Method in brief: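 cAMP accumulation in DRD2-HEK293 cells measured by HTRF after 1 h detection; compounds added 10 min before NKH477 (200nM […]) forskolin-analogue stimulation, 30 min at room temperature, with Ro20-1724 present at 0.1 mM final.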

[15] = molecular target: D(2) dopamine receptor (Homo sapiens) (UniProt P14416); test: Dopamine D2 receptor (DRD2) small molecule antagonists, cell-based qHTS assay (AID 1963595; active = well fitted inhibition curve with a large enough effect in the signal ratio in the repeat runs, with a control signal flat; the % refers to the signal ratio)
Method in brief: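 Cells were plated and grown for 24 h at 37 °C. Ro20-1724 (0.1 mM final) went in first, then compound for 10 min. NKH477 (200 nM) with quinpirole (12 nM) followed for 30 min at RT, then HTRF detection reagents for 1 h.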

[16] = molecular target: Gonadotropin-releasing hormone receptor (Homo sapiens) (UniProt P30968); test: Human gonadotropin-releasing hormone receptor (GnRHR) small molecule agonists, calcium flux assay in GnRHR-HEK293 cells (AID 1920063); also: nearly all actives have a fitted effect of over 35% in size; also: potency is read from the fitted curve at half-maximal effect
Method in brief: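 Calcium flux, agonist mode, human GnRHR stably integrated in HEK293; dye 1 h at 37 C before compound; Ex/Em=480/540 kinetic read, 3 min; 15 concentrations, triplicate.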

[17] = molecular target: Muscarinic acetylcholine receptor M1 (Homo sapiens) (UniProt P11229); test: Cholinergic receptor muscarinic 1 (CHRM1) small molecule antagonists, cell-based qHTS assay (AID 1963588); also: nearly all actives have a fitted effect of over 40% in size
Method in brief: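 Compounds were tested at 15 concentrations in three independent runs. Dye-loaded CHRM1-CHO cells were exposed 5 min at room temperature before stimulation by acetylcholine added at 50nM. Intracellular calcium was read kinetically on FDSS for 3 min.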

[18] = cAMP Responsive Elements (CRE) small molecule agonists, cell-based qHTS assay (AID 1963590)
Method in brief: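 Quantitative HTS for CRE agonists: HEK 293T CRE-bla cells, overnight plating, 3 h compound incubation at 37 C/5% CO2, then 2 h room-temperature LiveBLAzer B/G FRET substrate loading.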

[19] = cAMP Responsive Elements (CRE) small molecule antagonists, cell-based qHTS assay (AID 1963591; active = well fitted inhibition curve with a large enough effect in the signal ratio in the repeat runs, not every such curve was filed as active; the % refers to the signal ratio; also: potency is read from the fitted curve at half-maximal effect)
Method in brief: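 Fluorescence intensity from cleaved LiveBLAzer B/G substrate (2 h, room temperature) quantified CRE-bla activity in HEK 293T cells exposed 3 h to compound with 0.25 uM final NKH477.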

[20] = molecular target: Beta-2 adrenergic receptor (Homo sapiens) (UniProt P07550); test: Adrenergic beta2 receptor (ADRB2) small molecule agonists, cell-based qHTS assay (AID 1963593);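 also: CHO cells stably overexpressing human ADRB2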
Method in brief: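 CHO cells stably over-expressing ADRB2 were plated overnight at 37C, then dosed with compounds plus a stimulation mix containing 100uM IBMX and 25uM Ro-20-1724 for 0.5hr at room temperature. cAMP was measured by HTRF competition, 1hr.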

Measured: Potency

Gonadotropin-releasing hormone receptor (Homo sapiens), sequence (P30968 whole entry, looked up): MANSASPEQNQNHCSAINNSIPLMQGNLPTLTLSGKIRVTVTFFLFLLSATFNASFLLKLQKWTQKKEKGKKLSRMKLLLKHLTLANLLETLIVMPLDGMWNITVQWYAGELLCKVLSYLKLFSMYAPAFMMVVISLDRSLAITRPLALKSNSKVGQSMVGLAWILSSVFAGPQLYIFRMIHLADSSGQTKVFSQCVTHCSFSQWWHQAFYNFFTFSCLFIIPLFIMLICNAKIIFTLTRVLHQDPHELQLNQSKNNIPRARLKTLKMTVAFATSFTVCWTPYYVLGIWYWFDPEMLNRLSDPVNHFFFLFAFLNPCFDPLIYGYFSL
D(2) dopamine receptor (Homo sapiens), sequence (P14416 whole entry, looked up): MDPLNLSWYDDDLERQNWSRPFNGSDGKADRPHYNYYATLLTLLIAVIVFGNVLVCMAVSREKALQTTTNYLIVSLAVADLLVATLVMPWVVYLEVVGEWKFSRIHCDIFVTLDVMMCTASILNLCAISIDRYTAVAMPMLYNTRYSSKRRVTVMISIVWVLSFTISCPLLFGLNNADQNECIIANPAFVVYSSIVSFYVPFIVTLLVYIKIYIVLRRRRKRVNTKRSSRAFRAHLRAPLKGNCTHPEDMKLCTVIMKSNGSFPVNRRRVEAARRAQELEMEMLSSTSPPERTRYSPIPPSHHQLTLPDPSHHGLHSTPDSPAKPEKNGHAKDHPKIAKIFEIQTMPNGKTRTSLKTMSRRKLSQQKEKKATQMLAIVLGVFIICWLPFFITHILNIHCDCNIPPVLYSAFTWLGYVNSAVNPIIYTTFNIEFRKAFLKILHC
Muscarinic acetylcholine receptor M1 (Homo sapiens), sequence (P11229 whole entry, looked up): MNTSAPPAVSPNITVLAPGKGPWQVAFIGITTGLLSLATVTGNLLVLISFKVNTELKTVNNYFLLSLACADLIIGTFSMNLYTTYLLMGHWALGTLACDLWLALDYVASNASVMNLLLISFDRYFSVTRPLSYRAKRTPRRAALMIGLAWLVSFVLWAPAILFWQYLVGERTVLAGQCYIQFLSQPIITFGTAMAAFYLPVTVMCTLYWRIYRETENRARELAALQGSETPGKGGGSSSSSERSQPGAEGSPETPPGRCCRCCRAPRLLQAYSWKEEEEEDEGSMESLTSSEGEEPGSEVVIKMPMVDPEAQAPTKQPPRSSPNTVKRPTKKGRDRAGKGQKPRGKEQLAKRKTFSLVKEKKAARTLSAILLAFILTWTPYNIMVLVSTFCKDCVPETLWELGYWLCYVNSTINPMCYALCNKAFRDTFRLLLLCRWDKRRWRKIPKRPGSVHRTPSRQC
5-hydroxytryptamine receptor 2A (Homo sapiens), sequence (P28223 whole entry, looked up): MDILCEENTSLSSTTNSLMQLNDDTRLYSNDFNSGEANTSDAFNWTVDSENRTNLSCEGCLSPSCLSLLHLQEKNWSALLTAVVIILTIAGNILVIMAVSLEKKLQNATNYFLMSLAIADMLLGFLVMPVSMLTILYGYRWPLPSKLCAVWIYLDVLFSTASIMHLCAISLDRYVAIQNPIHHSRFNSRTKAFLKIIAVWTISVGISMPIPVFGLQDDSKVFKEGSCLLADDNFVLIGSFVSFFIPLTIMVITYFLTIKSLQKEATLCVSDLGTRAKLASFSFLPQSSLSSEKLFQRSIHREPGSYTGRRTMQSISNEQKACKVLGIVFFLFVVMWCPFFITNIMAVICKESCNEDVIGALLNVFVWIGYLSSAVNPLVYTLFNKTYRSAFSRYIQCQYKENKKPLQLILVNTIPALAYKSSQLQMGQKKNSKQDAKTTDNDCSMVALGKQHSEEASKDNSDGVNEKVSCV
Beta-2 adrenergic receptor (Homo sapiens), sequence (P07550 whole entry, looked up): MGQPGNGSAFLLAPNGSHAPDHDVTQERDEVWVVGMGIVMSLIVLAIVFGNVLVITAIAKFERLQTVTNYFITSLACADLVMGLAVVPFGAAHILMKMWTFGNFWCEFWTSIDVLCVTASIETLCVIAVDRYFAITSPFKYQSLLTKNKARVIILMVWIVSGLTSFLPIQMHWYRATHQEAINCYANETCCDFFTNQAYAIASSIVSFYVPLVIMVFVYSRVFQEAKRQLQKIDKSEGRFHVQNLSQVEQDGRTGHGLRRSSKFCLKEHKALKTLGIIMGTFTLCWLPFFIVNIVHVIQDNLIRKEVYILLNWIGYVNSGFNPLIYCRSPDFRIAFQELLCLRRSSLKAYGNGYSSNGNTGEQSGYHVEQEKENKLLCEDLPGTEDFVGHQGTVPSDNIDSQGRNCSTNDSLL
KiSS-1 receptor (Homo sapiens), sequence (Q969F8 whole entry, looked up): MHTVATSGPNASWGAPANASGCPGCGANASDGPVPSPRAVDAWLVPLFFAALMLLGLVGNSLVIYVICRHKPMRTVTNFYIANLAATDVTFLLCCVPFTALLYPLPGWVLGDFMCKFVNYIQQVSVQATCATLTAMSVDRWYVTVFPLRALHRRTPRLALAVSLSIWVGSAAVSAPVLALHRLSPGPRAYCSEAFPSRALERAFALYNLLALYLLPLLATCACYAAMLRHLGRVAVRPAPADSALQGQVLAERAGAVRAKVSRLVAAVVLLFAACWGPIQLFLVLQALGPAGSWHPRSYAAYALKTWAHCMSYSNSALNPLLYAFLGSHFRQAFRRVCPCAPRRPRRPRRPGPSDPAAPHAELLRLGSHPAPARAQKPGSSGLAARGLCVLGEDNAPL

CCC(CN)=C(c1ccccc1)c1ccccc1
active: [11] 23.9 µM
not listed: [16] | [17] | [18] | [19] | [20]
inactive: all other assays above

CCCCC=O
not listed: [2] | [4] | [5] | [9]
inactive: all other assays above

Nc1ccn(C2CO[C@H](CO)O2)c(=O)n1 (stereo partly drawn)
active: [16] 4.25 µM | [3] 16.9 µM | [11] 7.56 µM
not listed: [2] | [9] | [10] | [12]
inactive: all other assays above

NC(=S)NC(N)=S
active: [1] 13.7 µM
not listed: [2]
inactive: all other assays above

Cc1ccc(C(N)=O)cc1N
not listed: [2] | [4] | [5] | [9] | [15]
inactive: all other assays above

C1CCC(C(CC2CCCCN2)C2CCCCC2)CC1 (stereo not drawn)
active: [19] 29.8 µM
inactive: [1] | [2] | [3] | [4] | [5] | [6] | [7] | [9] | [14]

CCc1c(C(=O)NN2CCCCC2)nn(-c2ccc(Cl)cc2Cl)c1-c1ccc(Br)cc1
inactive: [1] | [16] | [3] | [4] | [5] | [10] | [11] | [12] | [19] | [15]
active: [6] 40.8 µM | [8] 36.3 µM
